# From PubChem BioAssay (EPA / NIEHS)
# Inconclusive results are not listed. Activity calls are given as the source filed them. The calls were made as follows: active = hit-call score of the fitted dose curve at least 0.9, where 1 is the maximum; inconclusive = response in the unintended direction; inactive = score below 0.9.
# Legend:
# [1] = target: sheep Cyclooxygenase-1 (Cox1), PTGS1 (gene 443551) (UniProt P05979); experiment: NVS_ENZ_oCOX1: NovaScreen (NVS) Enzymatic Assay for sheep Cyclooxygenase-1 (Cox1) (AID 2283239);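 also: actives reduce cyclooxygenase activity so potencies are for inhibitors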
# Chain of sheep Cyclooxygenase-1 (Cox1), PTGS1 (gene 443551) (P05979 whole entry, looked up): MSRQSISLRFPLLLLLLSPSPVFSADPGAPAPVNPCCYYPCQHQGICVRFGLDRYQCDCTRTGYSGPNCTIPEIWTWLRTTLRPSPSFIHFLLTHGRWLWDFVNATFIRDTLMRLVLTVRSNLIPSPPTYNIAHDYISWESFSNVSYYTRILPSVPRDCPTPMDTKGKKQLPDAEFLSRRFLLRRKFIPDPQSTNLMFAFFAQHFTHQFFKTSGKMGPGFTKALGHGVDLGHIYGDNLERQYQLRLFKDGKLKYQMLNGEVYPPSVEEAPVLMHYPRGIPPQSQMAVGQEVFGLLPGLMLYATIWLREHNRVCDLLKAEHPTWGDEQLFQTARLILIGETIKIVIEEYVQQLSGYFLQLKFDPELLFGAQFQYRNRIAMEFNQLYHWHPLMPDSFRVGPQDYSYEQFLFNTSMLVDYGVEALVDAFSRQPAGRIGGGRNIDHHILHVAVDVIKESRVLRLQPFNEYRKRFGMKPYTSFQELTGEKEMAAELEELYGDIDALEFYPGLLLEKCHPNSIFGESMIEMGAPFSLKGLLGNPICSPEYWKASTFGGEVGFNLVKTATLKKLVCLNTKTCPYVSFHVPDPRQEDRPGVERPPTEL
# In short: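 Absorbance read-out of cyclooxygenase activity in a cell-free preparation from sheep seminal vesicles, taken 0.66 hour after dosing. Initial testing was in duplicate at 25 uM, and confirmatory testing was run in concentration series.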
# [2] = target: Adenosine receptor A1 (Bos taurus) (UniProt P28190); experiment: NVS_GPCR_bAdoR_NonSelective: NovaScreen (NVS) G Protein-Coupled Receptor Assay for bovine Adenosine Receptor (AdoR), Non-selective Binding (AID 2283244)
# Chain of Adenosine receptor A1 (Bos taurus) (P28190 whole entry, looked up): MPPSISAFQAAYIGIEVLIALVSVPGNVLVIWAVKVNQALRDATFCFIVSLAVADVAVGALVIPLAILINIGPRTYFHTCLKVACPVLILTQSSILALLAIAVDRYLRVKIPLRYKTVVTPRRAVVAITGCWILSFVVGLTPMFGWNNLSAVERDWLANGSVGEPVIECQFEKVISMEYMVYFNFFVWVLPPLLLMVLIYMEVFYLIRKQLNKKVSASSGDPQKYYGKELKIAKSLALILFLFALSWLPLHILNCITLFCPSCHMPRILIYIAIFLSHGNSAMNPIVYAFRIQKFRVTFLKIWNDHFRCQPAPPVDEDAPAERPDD
# In short: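 Bovine striatal membranes, radioligand displacement binding, 1 h after dosing, filter-based scintillation counting. Screened in duplicate at 25 uM, then concentration-response up to 50 uM; loss of specific binding relative to DMSO.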
smiles,measurement,setting,value
COCC(C)N(C(=O)CCl)c1c(C)csc1C (centres undefined),outcome,[1],inactive
CNC(=O)N(C)c1nnc(C(C)(C)C)s1,outcome,[1],inactive
CCC(C)n1c(=O)[nH]c(C)c(Br)c1=O (centres undefined),outcome,[2],inactive
COP(=S)(OC)SCn1nnc2ccccc2c1=O,AC50,[2],8.1 µM (active)
